Test results: PubChem BioAssay AID588579 (National Center for Advancing Translational Sciences (NCATS), 2011)
Several values for one entry are separate records, joined by “and”; a condition that tells them apart may be missing. Identical values can stand only once. The whole screen tested about 400,000 compounds, of which about 2,200 (0.55%) were called active. Entries that show only a call come without a potency. Another 1% or so got no clear call; they are omitted. Only a selection was taken, and actives are over-represented in it overall. Values without a mark were called inactive. The call rests on the fitted dose curve; in most records, active means well fitted inhibition curve with a large enough effect; inconclusive means small, poorly fitted or top-dose-only effect, or another doubt; inactive means no such curve, though single readings can be large or run the other way.

molecular target: DNA polymerase kappa (Homo sapiens) (UniProt Q9UBT6); test: qHTS for Inhibitors of Polymerase Kappa; settings: purified Pol kappa, fluorescent DNA synthesis assay, 10 min; series mostly up to 107 µM
Sequence (Q9UBT6 whole entry, looked up): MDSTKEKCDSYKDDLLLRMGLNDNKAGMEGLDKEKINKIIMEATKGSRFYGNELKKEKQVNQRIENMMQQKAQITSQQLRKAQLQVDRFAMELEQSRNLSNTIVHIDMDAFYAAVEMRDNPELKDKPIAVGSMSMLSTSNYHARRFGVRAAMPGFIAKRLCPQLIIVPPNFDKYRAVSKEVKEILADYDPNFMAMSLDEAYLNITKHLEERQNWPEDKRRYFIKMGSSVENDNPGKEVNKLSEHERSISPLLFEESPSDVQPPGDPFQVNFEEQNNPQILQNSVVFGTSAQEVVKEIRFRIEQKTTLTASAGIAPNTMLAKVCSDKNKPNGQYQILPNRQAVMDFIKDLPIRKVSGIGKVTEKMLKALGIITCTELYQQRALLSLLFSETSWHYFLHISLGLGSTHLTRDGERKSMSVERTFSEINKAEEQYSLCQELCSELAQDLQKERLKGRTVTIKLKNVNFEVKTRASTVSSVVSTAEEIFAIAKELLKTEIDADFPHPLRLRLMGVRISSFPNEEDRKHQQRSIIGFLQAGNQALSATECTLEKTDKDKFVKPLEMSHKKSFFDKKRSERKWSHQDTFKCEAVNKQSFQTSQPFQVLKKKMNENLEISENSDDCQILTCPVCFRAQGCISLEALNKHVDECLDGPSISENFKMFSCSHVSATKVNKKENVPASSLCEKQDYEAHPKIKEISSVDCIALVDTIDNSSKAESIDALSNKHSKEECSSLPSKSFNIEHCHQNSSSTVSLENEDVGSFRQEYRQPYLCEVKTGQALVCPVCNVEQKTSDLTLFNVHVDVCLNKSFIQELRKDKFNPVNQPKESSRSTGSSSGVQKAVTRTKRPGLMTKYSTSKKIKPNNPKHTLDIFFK
Method in brief: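 Inhibition of 10 nM Pol kappa is measured by a fluorescent read-out at 0 and 10 min following addition of 50 nM substrate (final), with a 15-min room-temperature compound preincubation.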
Potency means the concentration at half of the fitted maximal effect.

Row | SMILES | Potency | activity, negative = inhibition
1 | O=c1cc(-c2ccc(O)cc2)oc2c(-c3cc(-c4cc(=O)c5c(O)cc(O)cc5o4)ccc3O)c(O)ccc12 | 26.7 µM (active) | –
2 | COC1[C@H](OC(N)=O)C(O)[C@H](Oc2ccc3c(O)c(NC(=O)c4ccc(O)c(CC=C(C)C)c4)c(=O)oc3c2C)OC1(C)C (stereo partly drawn) | inactive | –
3 | CCOCCOC(=O)C(C)Oc1ccc(Oc2ncc(C(F)(F)F)cc2Cl)cc1 (stereo not drawn) | inactive | –
4 | O=P(O)(O)C(O)c1ccc2ccccc2c1 (stereo not drawn) | – | 8.31% [at 19.4 µM]
5 | O=C1OC(C(O)CO)C(O)=C1O (stereo not drawn) | inactive | –
6 | Nc1ccc(/C=C/c2ccnc3ccccc23)c([N+](=O)[O-])c1 | inactive | –
7 | COc1ccc(S(=O)(=O)N2CCN(CC(=O)N3CCOCC3)CC2)cc1OC | inactive | –
8 | O=C(Nc1ccccc1C(F)(F)F)c1nc(S(=O)(=O)Cc2ccccc2F)ncc1Cl | inactive | –
9 | SCc1nc2ccc(Cl)cc2[nH]1 | inactive | –
10 | O=C(O)C1=C/C(=C/C=[N+]2c3cc(O)c(O[C@H]4OC(CO)[C@@H](O)[C@@H](O)[C@@H]4O)cc3C[C@@H]2C(=O)[O-])C[C@H](C(=O)O)N1 (stereo partly drawn) | inactive | –
11 | CCOc1n[nH]c(-c2ccccc2)n1 | inactive | –
12 | O=C(CSc1nc(O)c(Cc2ccccc2)c(=O)[nH]1)Nc1nc2c(s1)CCCC2 | inactive | –
13 | COc1cc(NC(=O)c2cc3ccc4cccnc4c3[nH]2)cc(OC)c1OC | inactive | –
14 | CC(C)c1ccc(Cn2c(COc3ccccc3)nc3ccccc32)cc1 | inactive | –
15 | COc1ccc(C2=Nn3c(nnc3-c3ccccc3OC)SC2)cc1OC1CCCC1 | 39.8 µM (active) | –
16 | O=C(Nc1ccc([N+](=O)[O-])cc1)c1cnn2c1NC(=C1CC1)C=C2C(F)F | inactive | –
17 | Cc1ccc(-c2nn(-c3ccccc3)cc2/C=C2\SC(=S)N(CCCCCC(=O)O)C2=O)o1 | 79.4 µM (active) | –
18 | O=C1COc2ccc(-c3csc(-c4ccc(Cl)cc4)n3)cc2N1 | inactive | –
19 | O=C(O)c1cccc(N=NN2CCCCCC2)c1 | inactive | –
20 | Cc1cnc(CNc2cc(-c3c(C)noc3C)ncn2)cn1 | inactive | –
21 | CC(C)(C)n1ncc2c(=O)n(Cc3ccc(C(=O)c4ccccc4)cc3)cnc21 | inactive | –
22 | O=S(=O)(c1cc(Cl)ccc1Cl)N1CCN(Cc2ccco2)CC1 | inactive | –
23 | CCc1nnc(NC(=O)CCC(=O)NCc2ccccc2OC)s1 | inactive | –
24 | COc1ccc(Cc2nnc(NC(=O)Cc3cccs3)s2)cc1 | 14.1 µM (active) | –
25 | O=C1C[C@H]2C=CCc3cccc(c32)CN1Cc1ccccc1 | inactive | –
26 | O=C(c1cccc(F)c1)N1CCC2(CCCN(Cc3ccncc3)C2)CC1 | inactive | –

Row | SMILES | Potency | activity, negative = inhibition
27 | CCOc1ccc(NC(=O)c2ccc(NC(=O)COC(=O)c3ccc(NC(=O)CC#N)cc3)cc2)cc1 | 22.4 µM (active) | –
28 | Nc1nc2nc(Cl)[nH]c2c(=O)[nH]1 | inactive | –
29 | CC(C)NC(=O)/C(C#N)=C\c1ccc(N(C)C)c(Br)c1 | inactive | –
30 | CCC(=O)Nc1cccc(C2=NOC3(C2)C[C@@H](C(N)=O)N(C(=O)c2cc([N+](=O)[O-])cc([N+](=O)[O-])c2C)C3)c1 (stereo partly drawn) | inactive | –
31 | COc1ccc(-c2c(C)c3ccc(O)c(CN4CCN(C)CC4)c3oc2=O)cc1OC | inactive | –
32 | Cc1csc(NCC(=O)c2c[nH]c3ccccc23)n1 | inactive | –
33 | COc1ccc(S(=O)(=O)NC(C)c2ccccc2)cc1C(=O)N1CCCCC1 (stereo not drawn) | inactive | –
34 | COc1ccc(-c2cc(C(=O)NCc3cc(OC)c(OC)c(OC)c3)[nH]n2)cc1 | inactive | –
35 | CC(C)c1ccc2c(c1)c(SC(C)(C)C)c(CC(C)(C)C(=O)O)n2Cc1ccc(Cl)cc1 | 29.9 µM (active) and 79.4 µM (active) | –
36 | C=C1C=C(C)n2ncc(C(=O)Nc3ccccc3O)c2N1 | inactive | –
37 | COC(=O)[C@@H]1CC2=CC(=O)CC[C@]2(C)[C@@]23O[C@@H]2C[C@@]2(C)[C@@H](CC[C@@]24CCC(=O)O4)[C@H]13 | inactive | –
38 | CC1(C)OC2CC(=O)OC[C@@]23C1CC(=O)[C@]1(C)C3CC[C@@]2(C)C(c3ccoc3)OC(=O)C3O[C@@]321 (stereo partly drawn) | inactive | –
39 | O=C1COc2c1ccc(O)c2O | 25.1 µM (active) | –
40 | CN(C)c1ccc(/C=C/C=C/c2ccnc3ccccc23)cc1 | inactive | –
41 | COc1cc(OC)c(OC)cc1/C=C1\C=Cc2ccccc21 | inactive | –
42 | Nc1nc2c(nc(Cl)n2C2OC(CO)C(O)C2O)c(=O)[nH]1 (stereo not drawn) | inactive | –
43 | CC(C)(C)c1ccc(C(=O)C[n+]2cccc3cc(Cl)ccc32)cc1 | inactive | –
44 | Cc1ccccc1-c1ccc(C(=O)O)s1 | inactive | –
45 | COc1ccc(/C=C/C(=O)c2cc(Br)ccc(=O)c2O)cc1 | 25.1 µM (active) | –
46 | COc1cccc(Cn2c(=O)cnc3cncnc32)c1 | inactive | –
47 | COc1ccc(OC)c([C@H](O)CNC(=O)CN)c1 | – | -13.4% [at 19.4 µM]
48 | COC(=O)N1CCC[C@@]2(CCN(C(=O)NC(C)C)C2)C1 | inactive | –
49 | COc1ccc2c(=O)cc(-c3ccccc3)oc2c1O | – | -8.18% [at 19.4 µM]
50 | CC1=C(/C=C/C(C)=C/C=C/C(C)=C/C=C/C=C(C)/C=C/C=C(C)/C=C/C(=O)[C@]2(C)C[C@@H](O)CC2(C)C)C(C)(C)C[C@H](O)C1 | inactive | –
51 | C=C1/C(=C\C=C2\CCCC3(C)C2CCC3C(C)/C=C/C(O)C2CC2)CC(O)CC1O (stereo not drawn) | inactive | –
52 | Cc1ccc(Cc2cnc(N)s2)o1 | 15.8 µM (active) | –

Row | SMILES | Potency | activity, negative = inhibition
53 | COc1c(O)c2c(=O)cc(OC)c3c4c(OC)cc(=O)c5c(O)c(OC)c6c(c(c1C[C@@](C)(O)[C@H]6C(C)=O)c23)c54 | inactive | –
54 | Cc1cc(N(C)C)nc(Cl)n1 | – | -8.53% [at 12 µM]
55 | c1ccc(CSc2nnc(-c3ccco3)c(-c3ccco3)n2)cc1 | 20 µM (active) | –
56 | CC(=O)OCC(=O)[C@@]1(O)CCC2C3CCC4=CC(=O)CC[C@@]4(C)[C@]3(F)C(O)C[C@]21C (stereo partly drawn) | inactive | –
57 | C[C@@H]1O[C@@H](OC[C@H]2O[C@@H](Oc3c(-c4cccc(O)c4O)oc4cc(O)cc(O)c4c3=O)[C@H](O)[C@@H](O)[C@@H]2O)[C@H](O)[C@H](O)[C@H]1O | 7.08 µM (active) | –
58 | CC(C)C1N=C2c3ccccc3N=C(SCC(=O)c3ccc(O)c(O)c3)N2C1=O (stereo not drawn) | 20 µM (active) | –
59 | Cc1ccccc1NC(=O)CN1C(=O)C(C)(C)c2ccccc21 | inactive | –
60 | N#Cc1ccc(CN2CCCC3(CCN(C(=O)c4ccco4)CC3)C2)cc1 | inactive | –
61 | CSc1n[nH]c(-c2ccco2)n1 | inactive | –
62 | COc1ccc(/C=C/c2ccccn2)cc1OC | inactive | –
63 | OCC(O)C(O)C(O)C(O)C=Nc1ccc(/C=C/c2ccnc3ccccc23)cc1 (stereo not drawn) | inactive | –
64 | C[N+]1(CC(=O)c2cccs2)CCOCC1 | inactive | –
65 | S=c1[nH]c(=S)c2n[nH]nc2[nH]1 | inactive | –
66 | O=C(C[n+]1ccncc1)c1ccc2c(c1)CCCC2 | inactive | –
67 | Cc1nc2cnc(N3CCN(C)CC3)nc2n(C[C@H]2CCCO2)c1=O | inactive | –
68 | O=[N+]([O-])c1cc(-c2nc(-c3ccccc3)no2)ccc1NCc1ccco1 | inactive | –
69 | Cc1cccc(-c2nnc(SC(C)C(=O)Nc3ccccc3)n2C)c1 (stereo not drawn) | inactive | –
70 | C=C1C=C(C(F)F)n2ncc(C(=O)NCCc3ccccc3OC)c2N1 | inactive | –
71 | COc1cc(C(=O)N2CCOCC2)cc(OC)c1OC | – | -0.831% [at 19.4 µM] and 0.0712% [at 19.4 µM]
72 | C=C1C([C@@]2(C)C(OC(C)=O)CC(=O)O[C@@](C)(COC(C)=O)C2CC(=O)OC)C(OC=O)C(OC(=O)C(O)C(C)CC)[C@]2(C)C(c3ccoc3)CC(=O)C12O (stereo partly drawn) | inactive | –
73 | OC(CBr)C[n+]1cccc2cc(Br)ccc21 (stereo not drawn) | inactive | –
74 | COC(=O)c1ccccc1NS(=O)(=O)c1ccc2c(c1)CCCN2C(C)=O | inactive | –
75 | Cc1nnc2n1N=C(c1ccc3c(c1)NC(=O)CO3)CS2 | inactive | –
76 | Cc1ccc(-c2nnc(SCC(=O)NCc3ccccc3)nc2-c2ccc(C)cc2)cc1 | inactive | –
77 | O=C(c1ccncc1)N1CCC2(CCN(Cc3cc(C(F)(F)F)cc(C(F)(F)F)c3)CC2)CC1 | inactive | –
78 | COc1cccc(Cn2c(=O)c(CCc3ccccc3)nc3cnc(N(C)C)nc32)c1 | inactive | –

Row | SMILES | Potency | activity, negative = inhibition
79 | CN(C)c1ccc(C=Nc2ccc(/C=C/c3ccnc4ccccc34)cc2)cc1 | inactive | –
80 | CCc1ccccc1NS(=O)(=O)c1ccc2nc(-c3ccccc3)[nH]c2c1 | inactive | –
81 | CN(C)C(CNC(=O)CCCOc1ccccc1)c1ccco1 (stereo not drawn) | inactive | –
82 | COc1ccccc1C(=O)N/C(=C/c1ccco1)C(=O)Nc1ccc(C(=O)O)cc1 | 50.1 µM (active) | –
83 | CCN(CC)CCOc1ccc2c(c1)C(=NNC(=O)c1ccccn1)c1cc(OCCN(CC)CC)ccc1-2 | 10 µM (active) | –
84 | COc1ccccc1-c1cc(NCc2cccs2)ncn1 | inactive | –
85 | COc1cc(NS(=O)(=O)c2ccc3c(c2)OCC(C(=O)N2CCCC2)O3)cc(OC)c1 (stereo not drawn) | inactive | –
86 | CCN(c1ccc(Cl)cc1)S(=O)(=O)c1nnc(NC(=O)c2ccco2)s1 | inactive | –
87 | Cc1nc2cnc(Oc3cccc(Cl)c3)nc2n(C2CC2)c1=O | inactive | –
88 | COc1ccccc1OCCOc1ccc(/C=C2\C(=N)N3N=C(C)SC3=NC2=O)cc1 | inactive | –
89 | C=CC(=O)c1ccc2ccccc2c1 | – | 7.32% [at 19.4 µM]
90 | CC(C)C(N)C(=O)OCCOCn1cnc2c(=O)[nH]c(N)nc21 (stereo not drawn) | inactive | –
91 | CN1[C@H]2CC(OC(=O)[C@@H](CO)c3ccccc3)C[C@H]1[C@H]1O[C@H]12 (stereo partly drawn) | – | -3.18% [at 12 µM]
92 | CCOC(=O)C1CCN(C(c2ccc(F)cc2)c2sc3nc(-c4ccco4)nn3c2O)CC1 (stereo not drawn) | inactive | –
93 | O=C(COC(=O)CCC(=O)c1cccs1)NCc1ccco1 | 31.6 µM (active) | –
94 | CCOC(OCC)OCC | inactive | –
95 | O=C1CSC(=S)N1/N=C/c1ccc(O)c([N+](=O)[O-])c1 | 28.2 µM (active) | –
96 | O=c1c(-c2ccc(F)c(F)c2)nc2cncnc2n1-c1ccccc1 | inactive | –
97 | c1ccc2c(Nc3ccncc3)nc(-c3ccoc3)nc2c1 | 28.2 µM (active) | –
98 | CCOc1cccc(CC(=O)N2CCc3c([nH]c4ccccc34)C2c2ccc(F)cc2)c1OCC (stereo not drawn) | inactive | –
99 | Cc1ccc(/C=C/C(=O)Nc2ccc([N+](=O)[O-])c(NC(=O)/C=C/c3ccc(C)o3)c2)o1 | 28.2 µM (active) | –
100 | CN(C)CCNC(=O)c1ccc(Cl)c2cc3ccccc3nc12 | 50.1 µM (active) | –
101 | CCN(C(=O)COC(=O)/C=C/c1nc2ccccc2s1)C1CCS(=O)(=O)C1 (stereo not drawn) | inactive | –
102 | O=c1ccn([C@@H]2O[C@H](COP(=O)(O)OP(=O)(O)OP(=O)(O)O)[C@@H](O)[C@H]2O)c(=O)[nH]1 | – | 4.9% [at 19.4 µM]
103 | CCN1CCN(c2ccc(/C=C/c3ccnc4ccccc34)cc2)CC1 | inactive | –
